According to PubChem BioAssay AID1159580 (chemical genetic matrix, 2015):
About 2,000 (36%) of roughly 5,500 compounds were called active. Not shown: some 18% with an inconclusive outcome. No stated cut-off is given here; in the data, active means normalized growth mostly below about 0.91 (no sharp cut-off); inconclusive means no clear call, values can overlap the other calls; inactive means mostly above about 0.92. Some of the results follow.

Experiment: chemical genetic growth profiling, strain panel (AID 1159580);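 further: tested at 20 µM; growth read once vehicle control cultures reached saturation at 30 °C; 1 = growth at the plate median or of vehicle wells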
Conditions: growth OD

Measured: normalized growth

CO[C@@]12[C@@H]3NC3CN1C1=C(C(=O)C(N)=C(C)C1=O)[C@@H]2COC(N)=O (some centres not stated)
inactive: S. cerevisiae deletion strains, locus YJR075W, strain HOC1, stronger effect = lower value 0.995 | S. cerevisiae deletion strains, locus YKL009W, strain mrt4, stronger effect = lower value 0.964 | S. cerevisiae deletion strains, locus YKL068W, stronger effect = lower value 0.984 | S. cerevisiae deletion strains, locus YKL085W, strain MDH1 (second series), stronger effect = lower value 0.983 | S. cerevisiae deletion strains, locus YKL085W, strain MDH1, stronger effect = lower value 0.983 | S. cerevisiae deletion strains, locus YKL160W, strain elf1, stronger effect = lower value 0.974 | S. cerevisiae deletion strains, locus YKL190W, strain CNB1, stronger effect = lower value 1 | S. cerevisiae deletion strains, locus YKR001C, strain vps1, stronger effect = lower value 0.982 | S. cerevisiae deletion strains, locus YKR026C, strain gcn3, stronger effect = lower value 0.964 | S. cerevisiae deletion strains, locus YKR091W, strain srl3, stronger effect = lower value 0.959 | S. cerevisiae deletion strains, locus YLL001W, strain dnm1, stronger effect = lower value 0.929 | S. cerevisiae deletion strains, locus YLL026W, stronger effect = lower value 0.977 | S. cerevisiae deletion strains, locus YLL041C, strain sdh2, stronger effect = lower value 0.977 | S. cerevisiae deletion strains, locus YLR027C, strain aat2, stronger effect = lower value 0.953 | S. cerevisiae deletion strains, locus YLR039C, strain RIC1, stronger effect = lower value 1.01 | S. cerevisiae deletion strains, locus YLR058C, strain SHM2, stronger effect = lower value 0.999 | S. cerevisiae deletion strains, locus YLR102C, strain apc9, stronger effect = lower value 0.986 | S. cerevisiae deletion strains, locus YLR113W, strain HOG1, stronger effect = lower value 0.973 | S. cerevisiae deletion strains, locus YLR221C, strain rsa3, stronger effect = lower value 1.01 | S. cerevisiae deletion strains, locus YLR258W, strain gsy2, stronger effect = lower value 0.992 | S. cerevisiae deletion strains, locus YLR262C, strain YPT6 (second series), stronger effect = lower value 0.938 | S. cerevisiae deletion strains, locus YLR262C, strain YPT6, stronger effect = lower value 0.947 | S. cerevisiae deletion strains, locus YLR268W, strain sec22, stronger effect = lower value 1.01 | S. cerevisiae deletion strains, locus YLR320W, strain mms22, stronger effect = lower value 1.01 | S. cerevisiae deletion strains, locus YLR330W, strain CHS5, stronger effect = lower value 0.987 | S. cerevisiae deletion strains, locus YLR342W, strain FKS1 (second series), stronger effect = lower value 1 | S. cerevisiae deletion strains, locus YLR342W, strain FKS1, stronger effect = lower value 0.952 | S. cerevisiae deletion strains, locus YLR357W, strain rsc2, stronger effect = lower value 0.961 | S. cerevisiae deletion strains, locus YLR370C, strain arc18, stronger effect = lower value 0.96 | S. cerevisiae deletion strains, locus YLR371W, strain rom2, stronger effect = lower value 0.961 | S. cerevisiae deletion strains, locus YLR384C, strain iki3, stronger effect = lower value 0.953 | S. cerevisiae deletion strains, locus YLR418C, strain cdc73, stronger effect = lower value 1.05 | S. cerevisiae deletion strains, locus YML016C, strain PPZ1, stronger effect = lower value 1 | S. cerevisiae deletion strains, locus YML032C, strain rad52, stronger effect = lower value 0.96 | S. cerevisiae deletion strains, locus YML120C, strain ndi1, stronger effect = lower value 0.94 | S. cerevisiae deletion strains, locus YML124C, strain tub3, stronger effect = lower value 0.979 | S. cerevisiae deletion strains, locus YMR058W, strain fet3, stronger effect = lower value 0.942 | S. cerevisiae deletion strains, locus YMR078C, strain ctf18, stronger effect = lower value 0.975 | S. cerevisiae deletion strains, locus YMR125W, strain sto1, stronger effect = lower value 0.982 | S. cerevisiae deletion strains, locus YMR129W, stronger effect = lower value 0.975 | S. cerevisiae deletion strains, locus YMR205C, strain PFK2, stronger effect = lower value 0.996 | S. cerevisiae deletion strains, locus YMR223W, strain ubp8, stronger effect = lower value 0.977 | S. cerevisiae deletion strains, locus YMR231W, strain pep5, stronger effect = lower value 0.949 | S. cerevisiae deletion strains, locus YMR263W, strain SAP30, stronger effect = lower value 1.01 | S. cerevisiae deletion strains, locus YMR307W, strain GAS1, stronger effect = lower value 1.02 | S. cerevisiae deletion strains, locus YNL067W, strain RPL9B, stronger effect = lower value 1.02 | S. cerevisiae deletion strains, locus YNL071W, strain lat1, stronger effect = lower value 0.971 | S. cerevisiae deletion strains, locus YNL128W, strain TEP1, stronger effect = lower value 1 | S. cerevisiae deletion strains, locus YNL153C, strain GIM3, stronger effect = lower value 1.03 | S. cerevisiae deletion strains, locus YNL183C, strain NPR1, stronger effect = lower value 0.94 | S. cerevisiae deletion strains, locus YNL209W, strain ssb2, stronger effect = lower value 0.972 | S. cerevisiae deletion strains, locus YNL233W, strain BNI4, stronger effect = lower value 1.05 | S. cerevisiae deletion strains, locus YNL248C, strain rpa49, stronger effect = lower value 0.99 | S. cerevisiae deletion strains, locus YNL250W, strain rad50, stronger effect = lower value 0.975 | S. cerevisiae deletion strains, locus YNL271C, strain bni1, stronger effect = lower value 0.979 | S. cerevisiae deletion strains, locus YNL298W, strain CLA4, stronger effect = lower value 0.978 | S. cerevisiae deletion strains, locus YNL307C, strain MCK1, stronger effect = lower value 0.979 | S. cerevisiae deletion strains, locus YNL322C, strain KRE1 (second series), stronger effect = lower value 0.945 | S. cerevisiae deletion strains, locus YNL322C, strain KRE1, stronger effect = lower value 0.997 | S. cerevisiae deletion strains, locus YNR049C, strain mso1, stronger effect = lower value 0.978 | S. cerevisiae deletion strains, locus YNR052C, strain pop2, stronger effect = lower value 0.96 | S. cerevisiae deletion strains, locus YOL006C, strain TOP1, stronger effect = lower value 1.04 | S. cerevisiae deletion strains, locus YOL012C, strain htz1 0.963 | S. cerevisiae deletion strains, locus YOL147C, strain pex11, stronger effect = lower value 0.984 | S. cerevisiae deletion strains, locus YOR001W, strain rrp6, stronger effect = lower value 0.946 | S. cerevisiae deletion strains, locus YOR061W, strain CKA2, stronger effect = lower value 1.01 | S. cerevisiae deletion strains, locus YOR069W, strain VPS5, stronger effect = lower value 1 | S. cerevisiae deletion strains, locus YOR070C, strain gyp1, stronger effect = lower value 0.993 | S. cerevisiae deletion strains, locus YOR080W, strain dia2, stronger effect = lower value 0.968 | S. cerevisiae deletion strains, locus YOR083W, strain WHI5, stronger effect = lower value 0.94 | S. cerevisiae deletion strains, locus YOR106W, strain vam3, stronger effect = lower value 0.929 | S. cerevisiae deletion strains, locus YOR136W, strain idh2, stronger effect = lower value 0.981 | S. cerevisiae deletion strains, locus YOR144C, strain elg1, stronger effect = lower value 0.985 | S. cerevisiae deletion strains, locus YOR184W, strain ser1, stronger effect = lower value 0.948 | S. cerevisiae deletion strains, locus YOR231W, strain MKK1, stronger effect = lower value 0.982 | S. cerevisiae deletion strains, locus YOR265W, strain rbl2, stronger effect = lower value 0.963 | S. cerevisiae deletion strains, locus YOR270C, strain vph1, stronger effect = lower value 1 | S. cerevisiae deletion strains, locus YOR290C, strain snf2, stronger effect = lower value 0.998 | S. cerevisiae deletion strains, locus YOR316C, strain cot1, stronger effect = lower value 0.994 | S. cerevisiae deletion strains, locus YPL051W, strain arl3, stronger effect = lower value 0.985 | S. cerevisiae deletion strains, locus YPL055C, strain LGE1, stronger effect = lower value 1.02 | S. cerevisiae deletion strains, locus YPL078C, strain atp4, stronger effect = lower value 0.921 | S. cerevisiae deletion strains, locus YPL106C, strain sse1, stronger effect = lower value 0.951 | S. cerevisiae deletion strains, locus YPL240C, strain hsp82, stronger effect = lower value 0.979 | S. cerevisiae deletion strains, locus YPL241C, strain CIN2, stronger effect = lower value 0.998 | S. cerevisiae deletion strains, locus YPL256C, strain CLN2, stronger effect = lower value 0.971 | S. cerevisiae deletion strains, locus YPR119W, strain clb2, stronger effect = lower value 0.995 | S. cerevisiae deletion strains, locus YPR141C, strain kar3, stronger effect = lower value 0.983 | S. cerevisiae deletion strains, locus YPR163C, strain tif3, stronger effect = lower value 0.966 | S. cerevisiae deletion strains, locus YPR167C, strain met16, stronger effect = lower value 0.987 | S. cerevisiae deletion strains, strain wtn01, stronger effect = lower value 1.02 | S. cerevisiae strains, strain wild type, stronger effect = lower value 0.997
